Bioassay records deposited in PubChem BioAssay by Sanford-Burnham Center for Chemical Genomics.
tim10-1 inh: tim10-1 yeast growth inhibition; inhibition, % at 20 µM; AID 463190; 330,000 tested, 2.2% active; S. cerevisiae tim10-1 ts strain growth, BacTiter-Glo, 24 h;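 active = inhibition of at least 40%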;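 also: mutant grown at 25 °C; 0% = DMSO wells with yeast and 100% = wells holding no yeast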
tim23-1 inh: inhibits growth of tim23-1 mutant yeast; S. cerevisiae tim23-1 growth, BacTiter-Glo luminescence, 24 h; inhibition, % at 20 µM; 330,000 tested, 1.3% active; AID 463212;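 active = growth inhibition of the mutant yeast at or above 50%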;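 also: temperature-sensitive mutant grown at 25 °C; plate controls were DMSO-treated mutant yeast for no effect and medium wells lacking yeast for full effect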
NALP3 yeast inh: NALP3 inhibition in yeast | AID 2825 | Yeast reconstituted NLRP3/ASC/caspase-1, beta-gal luminescence, 24 h | 330,000 tested, 0.39% active | inhibition, % at 10 µM;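 active = inhibition of 50% or more; inactive = inhibition below 50%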;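 also: plate controls were induced DMSO wells for no effect and uninduced yeast grown without galactose for full effect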
NALP1 yeast inh: blocks the NALP1 inflammasome reconstituted in yeast; AID 2071; S. cerevisiae NALP1/ASC/caspase-1 growth, X-gal OD620, 72 h; inhibition, % at 10 µM; 280,000 tested, 0.61% active; in the data active = inhibition mostly above about 24%, no sharp cut-off; inactive = mostly below about 32%
TIM10 inh: inhibits growth of TIM10 yeast strain. S. cerevisiae TIM10 strain growth, BacTiter-Glo luminescence, 24 h. 330,000 tested, 1.4% active. AID 463195. inhibition, % at 10 µM;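 active = inhibition of 40% or more at the single tested concentration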;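 also: wild-type TIM10 isogenic control strain grown at permissive 25 °C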
tim23-1 confirm: confirmation of tim23-1 mutant yeast growth inhibitors; S. cerevisiae tim23-1 growth, BacTiter-Glo luminescence, 24 h; inhibition, % at 20 µM; AID 463218; 4,400 tested, 83% active; shares compounds with tim23-1 inh;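 active = inhibition above about 39% in either of two replicate wells at 20 µM, limit read from the data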;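 also: temperature-sensitive tim23-1 mutant grown at 25 °C; 0% = DMSO wells with yeast and 100% = medium wells without yeast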
Active calls of the source: *; . = no result shown; ! = repeats disagree. Most compounds without a hit are left out; they make up all but 4.1% or so of the library.

SMILES | tim10-1 inh | tim23-1 inh | NALP3 yeast inh | NALP1 yeast inh | TIM10 inh | tim23-1 confirm
CCN1CCC2(CC1)N=C(c1ccc(F)cc1)C(=S)N2C(=O)c1ccc(C(C)(C)C)cc1 | 8 | 53* | -11 | 9 | 13 | -13
COC(=O)C1=C(Nc2ccccc2NS(=O)(=O)c2ccc(C(F)(F)F)cc2Cl)CSC1 | 38 | 54* | 16 | . | 34 | 52*
COCCn1c(SCC(=O)N(C)c2c(N)n(Cc3ccccc3)c(=O)[nH]c2=O)nnc1-c1cccc(C)c1 | 11 | 4 | -12 | . | -4 | .
Cc1cccc(NC(=S)N/N=C/c2c[nH]c3ccccc23)c1 | 38 | 64* | 12 | -7 | 6 | -6
CCCCCN=Cc1c(C)[nH]n(-c2nc3ccccc3s2)c1=O | 21 | 56* | 4 | -9 | 12 | 48*
Cn1nnnc1Sc1ncnc2scc(-c3ccc(C(F)(F)F)cc3)c12 | 21 | 56* | 11 | . | 1 | 38
CCc1ccc(C(=O)CN2C(=O)NC3(CCCCCC3)C2=O)cc1 | 13 | 51* | 40 | . | 3 | 32
CCCC(O)(c1ccc(Cl)cc1)C(CN1CCOCC1)c1ccc(Cl)cc1 (stereo unspecified) | -3 | 57* | 5 | 20 | 29 | -9
COc1ccc(N=c2cc(-c3ccc(OC)cc3)oc3ccccc23)cc1 | 27 | 51* | 27 | 47 | 30 | 39*
O=C(Nc1ccc(NC(=O)C2CC2)nc1)c1cccnc1 | -2 | 53* | 4 | 19 | 12 | 9
C[C@]12CC[C@H](OC(=O)CCC(=O)O)CC1=CCC1C2CC[C@@]2(C)C1CC[C@@H]2N (stereo partly specified) | 12 | 4 | 8 | . | -1 | .
COc1cc(C=O)c(Br)cc1OCc1ccc(C)cc1 | 13 | 65* | -25 | 4 | 39 | 57*
Cc1cc(Nc2n[nH]c(N)c2C#N)ccc1F | -5 | 0 | 11 | 10 | -8 | .
Cc1ccc(C)c(N(CC(=O)NC2CCCC2)C(=O)CCC(=O)Nc2cc(C)on2)c1 | -3 | -6 | 15 | 8 | 1 | .
CCOC(=O)COn1c(=O)c(-c2ccc(F)cc2)[n+]([O-])c2ccccc21 | 22 | 0 | 12 | 4 | -11 | .
O=C(c1ccco1)N1CCN(C(=O)N2c3ccccc3Sc3ccccc32)CC1 | 0 | 56* | 4 | 7 | 25 | 39
COCCn1c(SCC(=O)Nc2cccc(C)c2)nnc1C(C)C | 8 | 50* | -3 | -7 | 12 | 16
COc1ccc(CCN(/C=C2\Sc3ccccc3C2=O)C(C)=O)cc1OC | 15 | 50* | 1 | 2 | 21 | 52*
CC(C)[C@H](NC(=O)c1ccccc1)C(=O)OCC(=O)N1CCN(C(=O)c2ccco2)CC1 | -13 | 1 | 13 | 10 | -9 | .
CSc1ccc(S(=O)(=O)NC2CCCCCC2)cc1 | 10 | 53* | 27 | -11 | 22 | 48*
O=C(Cc1ccccc1Cl)Nc1nc2ccccc2[nH]1 | 18 | 28 | 0 | 5 | 15 | .
Cc1cc(N)n2nc(-c3ccccc3)c(-c3ccccc3)c2n1 | 16 | 59* | 24 | -2 | 10 | 46*
COc1ccc(CN(CC(O)COCc2ccccc2)S(=O)(=O)c2ccccc2Br)cc1OC (stereo unspecified) | 25 | 50* | . | . | 4 | 36*
O=[N+]([O-])c1ccccc1S(=O)(=O)Nc1cccc(S(=O)(=O)N2CCCC2)c1 | 0 | 11 | 7 | . | 11 | .
O=C(N/N=C/c1ccc(Cl)cc1Cl)c1ccc2nc[nH]c2c1 | 16 | 8 | 3 | 22 | -5 | .
SMILES | tim10-1 inh | tim23-1 inh | NALP3 yeast inh | NALP1 yeast inh | TIM10 inh | tim23-1 confirm
COc1cccc(CNC(=O)CCCC(=O)NC(C)CCc2ccccc2)c1 (stereo unspecified) | -2 | -8 | 12 | 18 | -3 | .
Cc1cccc(-n2c(SCC(N)=O)nc3c(c2=O)C2(CCCC2)Cc2ccccc2-3)c1 | 25 | 54* | 8 | 37 | 38 | 47*
Cc1ccc(OCC(O)Cn2c3ccccc3c3ccccc32)cc1 (stereo unspecified) | 34 | 33 | 5 | 8 | 20 | .
C/C(=N\OCC(=O)N/N=C/c1ccccc1O)c1cccs1 | 15 | 56* | 5 | 2 | 30 | 57*
CCOC(=O)c1c(C)n(C)c2ccc(OCCN(C)C)cc12 | -15 | -9 | 2 | 14 | 1 | .
CN=C1S/C(=C\c2cccc(Cl)c2Cl)C(=O)N1C | 34 | 50* | 18 | . | 27 | 60*
COc1cc2nc(SCc3ccc(Cl)cc3Cl)n(Cc3cccs3)c(=N)c2cc1OC | 23 | 16 | 10 | -3 | 28 | .
O=C(COC(=O)/C=C/c1ccccc1Cl)NC1CCCC1 | 15 | 9 | -13 | . | 12 | .
Cc1cccc(-c2nnc(SCC#N)n2-c2ccccc2)c1 | 25 | 12 | 4 | 25 | 5 | .
CCC1CCc2sc(C(=O)N(C)CC(=O)Nc3cccc(OC)c3)cc2C1 (stereo unspecified) | 19 | 51* | 27 | . | 12 | 41*
CC1=NNC(=O)C(CC(=O)Nc2ccc(Cl)c(Cl)c2)C1 (stereo unspecified) | 9 | 16 | 8 | 25 | 2 | .
COc1ccc(C2CC(=O)Oc3ccc(OC)cc32)cc1 (stereo unspecified) | 13 | 40 | . | . | -2 | .
CN(Cc1ccccc1)C(=O)c1nn2cccnc2c1Cl | 18 | 5 | -2 | 21 | 6 | .
O=c1ccc(NS(=O)(=O)c2ccccc2)cn1Cc1ccc(Cl)c(Cl)c1 | 18 | 1 | 20 | 12 | 1 | .
O=C/C=C/c1c(-c2ccccc2)cc2oc3ccccc3cc1-2 | 39 | 50* | 1 | 2 | 36 | 59*
CCCCN(C(=O)CCNC(=O)NC12CC3CC(CC(C3)C1)C2)c1c(N)n(CCC)c(=O)[nH]c1=O | 6 | 14 | 11 | . | 0 | .
O=C(c1ccc(Cn2cc(Cl)cn2)cc1)N1CCN(c2ccccc2)CC1 | 34 | 31 | 21 | 2 | 13 | .
C/C(=N\N(c1ccccc1)c1ccccc1)c1ccc(N)cc1 | 17 | 29 | 10 | . | 27 | .
CC(C)c1ccc(NC(=S)NCCc2c[nH]c3ccccc23)cc1 | 37 | 52* | 19 | 24 | 15 | 37
O=C(O)CSCC(=O)Nc1ccccc1SCCS(=O)(=O)c1ccc(Cl)cc1 | . | . | . | -1 | . | .
CCOP(=O)(OCC)C(Nc1ccccc1)c1ccccc1C(F)(F)F (stereo unspecified) | 16 | 37 | -18 | -3 | 30 | .
COc1ccc(-c2cc(C(=O)N3CCN(c4ccccc4OC)CC3)no2)cc1OC | 15 | 22 | 7 | 8 | 23 | .
C=CCN=c1scc(-c2ccco2)n1/N=C/c1ccc(O)c(O)c1O | -10 | 64* | 15 | -5 | -6 | 62*
c1ccc(-c2sc3ccccc3c2-c2ccc(OCCN3CCCC3)cc2)cc1 | -1 | 61* | 36 | . | -9 | 42*
